60 sequences from the supplement of paper PMC10338343 can be followed below.

Experiment [1] has as its system MILI (PIWIL2) piRISC loaded with L1MC piRNA (26 nt). In words: pre-steady-state target cleavage rate (min^-1); guide: L1MC piRNA 5'p-UAACUAAAUACUAUGCAAGCUGUAGG; higher = faster piRNA-guided slicing of the target. The note with it: auxiliary factor: 500 nM mouse GTSF1. A digest of the protocol: (§1)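 At 33 °C in HEPES–potassium acetate buffer, a transcribed, DNA-blocked target RNA library […] was exposed for 0–8 or 0–960 min to 1 nM active affinity-purified piRISC carrying a single synthetic guide, with or without 500 nM GTSF1 partner protein. Uncleaved targets were sequenced and normalised to depth and to weakly complementary targets. With three trials pooled and k3 capped at 0.0001 min^-1, a burst-and-steady-state fit produced the pre-steady-state cleavage rate.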

Experiment [2] has as its system EfPiwi piRISC loaded with L1MC piRNA (26 nt). The experiment in a line: pre-steady-state target cleavage rate (min^-1); auxiliary factor: 500 nM Ephydatia muelleri Gtsf1; guide: L1MC piRNA 5'p-UAACUAAAUACUAUGCAAGCUGUAGG; MIWI and MILI are mouse PIWI proteins and EfPiwi is from a freshwater sponge; tags in brackets are library labels; higher = faster piRNA-guided slicing of the target. A digest of the protocol: as §1

± gives the standard deviation.

With UCCUGGAACACCUUGCAUAGUAUAUAGUUA, the “pre-steady-state target cleavage rate” value in experiment [1] was 0.189 ± 0.033; in experiment [2], 0.0051 ± 0.0035.

With UCCUCCUACAGCUUGCAUAGCAUUUAGUUA, the entries for the “pre-steady-state target cleavage rate” value in experiment [1] and in experiment [2] were 0.0883 ± 0.013 and 0.00463 ± 0.0019, respectively.

For UCCUGGAACAGCUUGCAUAGUAUUUUCUUA, the “pre-steady-state target cleavage rate” value in experiment [1] stood at 0.0439 ± 0.014; in experiment [2], 0.00388 ± 0.0027.

Consider UCCUGCUACAGCUUGCAUAGUAUUUACUAA, for which the “pre-steady-state target cleavage rate” value came out at 0.112 ± 0.024 in experiment [1] and 0.0025 ± 0.0024 in experiment [2].

For the sequence UCCUGGUACAGCUUGCAUAGUAUUAACUUA, the “pre-steady-state target cleavage rate” value was determined as 0.0223 ± 0.0097 in experiment [1] and 0.0032 ± 0.0024 in experiment [2].

UCCUGGAUGAGCUUGCAUAGUAUUUAAUUA: the “pre-steady-state target cleavage rate” value stood at 0.0516 ± 0.014 in experiment [1] and 0.00294 ± 0.0025 in experiment [2].

Take UCCUGGAACAGCAUGCAUAGUAUUUAGAUA: the “pre-steady-state target cleavage rate” value in experiment [1] amounted to 0.188 ± 0.022; in experiment [2], 0.00441 ± 0.0022.

Consider UCCUGCUACAGCUUGCAUAGUUUUUAGAUA, for which the “pre-steady-state target cleavage rate” value came to 0.0373 ± 0.011 in experiment [1] and 0.00319 ± 0.0018 in experiment [2].

On to UCCUGGAACAGCUUGCUUAGUAUUAAGUUA, for which the “pre-steady-state target cleavage rate” value in experiment [1] worked out at 0.179 ± 0.026; in experiment [2], 0.00237 ± 0.002.

Consider UCCUGGAACACCUUGCAUACUAUUUAGUUA, for which the “pre-steady-state target cleavage rate” value in experiment [1] is 0.0449 ± 0.0096; in experiment [2], 0.00273 ± 0.002.

UCCUCCUACACGUUGCAUAGUAUUUAGAAA: the “pre-steady-state target cleavage rate” value was 0.161 ± 0.029 in experiment [1] and 0.00396 ± 0.003 in experiment [2].

For the sequence UCCUCCUACAGCUUGCAUAGUAUGUAGUUA, the “pre-steady-state target cleavage rate” value in experiment [1] came to 0.041 ± 0.015; in experiment [2], 0.00354 ± 0.0013.

For the sequence UCCUCCUAGAGCUUGCAUAGUAUUUAGAUA, the “pre-steady-state target cleavage rate” value in experiment [1] stood at 0.123 ± 0.025; in experiment [2], 0.0043 ± 0.0018.

UCCUGGUACAGCUUGCAUAGUAAUUAGUAA: the “pre-steady-state target cleavage rate” value worked out at 0.212 ± 0.037 in experiment [1] and 0.00568 ± 0.0029 in experiment [2].

Regarding UCCUGGAUCAGCAUGCAUAGUAUUUACAAA, the “pre-steady-state target cleavage rate” value in experiment [1] stood at 0.0991 ± 0.019; in experiment [2], 0.00615 ± 0.0038.

As for UCCUGGAACAGCUUGCAUAGUAUUUAGAAA, the “pre-steady-state target cleavage rate” value in experiment [1] came to 0.0838 ± 0.015; in experiment [2] it was 0.00395 ± 0.0012.

Take UCCUGGUACAGCUUGCAUAGUAUUAAGUAA: the results for the “pre-steady-state target cleavage rate” value in experiment [1] and in experiment [2] were 0.128 ± 0.035 and 0.0031 ± 0.0028, respectively.

Regarding UCCUGGAACAGCUUGCAUAGUUUUUAGAAA, the results for the “pre-steady-state target cleavage rate” value in experiment [1] and in experiment [2] were 0.0191 ± 0.007 and 0.00413 ± 0.0021, respectively.

Take UCCUCCUACAGCUUGCAUAAGUAUUUAGUUA: the “pre-steady-state target cleavage rate” value worked out at 0.0109 ± 0.0055 in experiment [1] and 0.00345 ± 0.0019 in experiment [2].

In the case of UCCUGCUACAGCUUGCAUAGUAUGUUAGUUA, the “pre-steady-state target cleavage rate” value was 0.164 ± 0.036 in experiment [1] and 0.00247 ± 0.002 in experiment [2].

Take UCCUCCUACAGCUUGCAUAGUAAUUACUUA: the “pre-steady-state target cleavage rate” value in experiment [1] stood at 0.0937 ± 0.025; in experiment [2], 0.005 ± 0.0027.

For the sequence UCCUGCUACAGCUUGCUUAGUAUUAAGUUA, the “pre-steady-state target cleavage rate” value in experiment [1] was determined as 0.179 ± 0.026; in experiment [2], 0.00988 ± 0.0037.

As to UCCUGGAACUGCUUCCAUAGUAUUUAGUUA, the “pre-steady-state target cleavage rate” value in experiment [1] was 0.074 ± 0.022; in experiment [2], 0.00266 ± 0.0013.

As for UCCUGGAACAGCUUGCAUAGUAUUUUGAUA, the “pre-steady-state target cleavage rate” value in experiment [1] came to 0.0833 ± 0.019; in experiment [2] it was 0.00265 ± 0.0024.

As for UCCUGCUACAGCUUGCAUAGUAAUUACAAA, the “pre-steady-state target cleavage rate” value in experiment [1] stood at 0.0901 ± 0.029; in experiment [2], 0.00259 ± 0.0018.

Consider UCCUGGAACAGCUUGCUAUAGUAUUUAGUUA, for which the results for the “pre-steady-state target cleavage rate” value in experiment [1] and in experiment [2] were 0.028 ± 0.0077 and 0.00682 ± 0.0023, respectively.

Take UCCUCCUACUGCUUGCAUAGUAUUUACUUA: the “pre-steady-state target cleavage rate” value was 0.0701 ± 0.013 in experiment [1] and 0.00299 ± 0.0029 in experiment [2].

UCCUGGUACAGCUUGCAUAGUAUUUACAAA: the “pre-steady-state target cleavage rate” value in experiment [1] stood at 0.0693 ± 0.017; in experiment [2], 0.003 ± 0.002.

As to UCCUCCUACAGCUUGCAUAGUAUUAUCUAA, the “pre-steady-state target cleavage rate” value in experiment [1] is 0.187 ± 0.045; in experiment [2], 0.00413 ± 0.0033.

Consider UCCUGGUACAGCUUGCAUAGUUAUUAGUAA, for which the “pre-steady-state target cleavage rate” value in experiment [1] turned out to be 0.01 ± 0.0044; in experiment [2], 0.00807 ± 0.0043.

Consider UCCUCCUACACCUUGCAUAGUAUUAAGUUA, for which the “pre-steady-state target cleavage rate” value in experiment [1] was found to be 0.178 ± 0.036; in experiment [2] it was 0.00451 ± 0.0025.

Turning to UCCUGCUACAGCUUGCAUUGUAUUUAGAUA, the “pre-steady-state target cleavage rate” value in experiment [1] came out at 0.106 ± 0.017; in experiment [2], 0.00283 ± 0.0018.

Take UCCUCCUACAGCUUGCAUAGUAUUUUGUAA: the “pre-steady-state target cleavage rate” value was 0.092 ± 0.019 in experiment [1] and 0.0056 ± 0.003 in experiment [2].

Consider UCCUGCUACAGCUUGCAUAGAAUAUAGUUA, for which the “pre-steady-state target cleavage rate” value in experiment [1] was determined as 0.0873 ± 0.021; in experiment [2] it was 0.00332 ± 0.0022.

Turning to UCCUGGAUGAGCUUGCAAUAGUAUUUAGUUA, the “pre-steady-state target cleavage rate” value is 0.00505 ± 0.0031 in experiment [1] and 0.00597 ± 0.003 in experiment [2].

With UCCUGCUUGAGCUUGCAUAGUAUUUAGAAA, the “pre-steady-state target cleavage rate” value in experiment [1] amounted to 0.148 ± 0.027; in experiment [2], 0.00479 ± 0.0016.

For UCCUGCUACAGCAUGCAUAGUAUUUAGAUA, the “pre-steady-state target cleavage rate” value in experiment [1] was found to be 0.179 ± 0.033; in experiment [2], 0.00378 ± 0.0015.

Consider UCCUGCUACAGCUUGCAUAGUUUUAGUUA, for which the “pre-steady-state target cleavage rate” value in experiment [1] stood at 0.0113 ± 0.0045; in experiment [2] it was 0.00248 ± 0.0013.

With UCCUCCUACAGCUUGCAUAGUAUAAUGAAA, the figures for the “pre-steady-state target cleavage rate” value in experiment [1] and in experiment [2] were 0.0878 ± 0.019 and 0.00235 ± 0.0022, respectively.

For the sequence UCCUGGAACAGCUUGCAUAGUAUUUAGCUUA, the figures for the “pre-steady-state target cleavage rate” value in experiment [1] and in experiment [2] were 0.195 ± 0.047 and 0.00529 ± 0.0018, respectively.

With UCCUGCUAAAGCUUGCAUAGUAUUUAGUUA, the “pre-steady-state target cleavage rate” value was determined as 0.177 ± 0.035 in experiment [1] and 0.00411 ± 0.0014 in experiment [2].

Turning to UCCUGCUACAGGUUGCAUAGUAUUUACAAA, the “pre-steady-state target cleavage rate” value in experiment [1] was 0.0112 ± 0.0054; in experiment [2] it was 0.00244 ± 0.0017.

In the case of UCCUGCUACACCUUGCAUAGUAUUUAGAUA, the entries for the “pre-steady-state target cleavage rate” value in experiment [1] and in experiment [2] were 0.112 ± 0.032 and 0.00254 ± 0.0016, respectively.

As for UCCUGGAUGAGCUUGGCAUAGUAUUUAGUUA, the “pre-steady-state target cleavage rate” value in experiment [1] came to 0.224 ± 0.054; in experiment [2] it was 0.0123 ± 0.0039.

UCCUGGAUGAGCUUGCAUACUAUUUAGUAA: the results for the “pre-steady-state target cleavage rate” value in experiment [1] and in experiment [2] were 0.00877 ± 0.0036 and 0.00227 ± 0.0018, respectively.

Turning to UCCUGGUUCAGCUUGCAUAGUAUUUAGAAA, the “pre-steady-state target cleavage rate” value came out at 0.114 ± 0.022 in experiment [1] and 0.00471 ± 0.003 in experiment [2].

Consider UCCUCCUACAGCUUGCAUAGUAUUUAGUCUA, for which the “pre-steady-state target cleavage rate” value in experiment [1] is 0.154 ± 0.041; in experiment [2], 0.00459 ± 0.0018.

Turning to UCCUCCUACAGCUUGCAUUAGUAUUUAGUUA, the “pre-steady-state target cleavage rate” value in experiment [1] was found to be 0.0229 ± 0.0088; in experiment [2], 0.00479 ± 0.0038.

For UCCUGGAUCAGCUUGCUAUAGUAUUUAGUUA, the entries for the “pre-steady-state target cleavage rate” value in experiment [1] and in experiment [2] were 0.0101 ± 0.0052 and 0.00528 ± 0.0019, respectively.

With UCCUGGAAGAGCUUCCAUAGUAUUUAGUUA, the “pre-steady-state target cleavage rate” value amounted to 0.297 ± 0.085 in experiment [1] and 0.00329 ± 0.0011 in experiment [2].

In the case of UCCUGGAUCAGCUUGCAUACUAUUUAGUAA, the “pre-steady-state target cleavage rate” value was determined as 0.0386 ± 0.0077 in experiment [1] and 0.00398 ± 0.0023 in experiment [2].

For UCCUCCUACAGCUUGCAUAGUAAAAAGUAA, the “pre-steady-state target cleavage rate” value in experiment [1] was found to be 0.0657 ± 0.019; in experiment [2], 0.00344 ± 0.0029.

For the sequence UCCUGCUUCAGCUUGCAUAGUAUUUACAAA, the figures for the “pre-steady-state target cleavage rate” value in experiment [1] and in experiment [2] were 0.212 ± 0.047 and 0.00462 ± 0.0025, respectively.

For UCCUCCUUGAGCUUGCAUAGUAUUUUCAAA, the “pre-steady-state target cleavage rate” value is 0.0637 ± 0.016 in experiment [1] and 0.00265 ± 0.0021 in experiment [2].

Turning to UCCUGCUACAGCUUGCAUAGUUUUUUCAAA, the “pre-steady-state target cleavage rate” value in experiment [1] was found to be 0.0433 ± 0.014; in experiment [2], 0.00248 ± 0.0022.

For UCCUGGAACAGCUUGCAUAGUAUUUUGUUA, the “pre-steady-state target cleavage rate” value came to 0.154 ± 0.029 in experiment [1] and 0.00368 ± 0.0018 in experiment [2].

As to UCCUCCAACAGCUUGCAUAGUAUUUAGAAA, the “pre-steady-state target cleavage rate” value in experiment [1] is 0.147 ± 0.023; in experiment [2], 0.00461 ± 0.0019.

As for UCCUCCUACAGCUUGCAUAGUAUUAUCAAA, the “pre-steady-state target cleavage rate” value in experiment [1] stood at 0.0973 ± 0.021; in experiment [2], 0.00273 ± 0.0027.

As to UCCUCGUACAGCUUGCAUAGUAUUUUCAAA, the “pre-steady-state target cleavage rate” value in experiment [1] came out at 0.0759 ± 0.02; in experiment [2], 0.0038 ± 0.0029.

On to UCCUGGAUGUGCUUGCAUAGUAUUUAUUA, for which the entries for the “pre-steady-state target cleavage rate” value in experiment [1] and in experiment [2] were 0.00911 ± 0.0051 and 0.00271 ± 0.0022, respectively.
